# From ChEMBL document CHEMBL3988442, “University of Dundee, Small-Polar-MMV Screening Library” (2021)
# Screen size: about 48,000 compounds; about 13,000 (27%) showed an effect of 50% or more. Some of the results follow.
# Test system: Wolbachia pipientis
# Test: Anti-Wolbachia Cell-Based Screen
# Type: functional
# Design: scale not given: in the data most compounds retested in dose-response had high values
# Details: 5 µM
row,SMILES,Percent Effect
1,O=C(O)C(F)(F)F.O=C(O)C(F)(F)F.c1cncc(COCc2nnc3n2CCN(Cc2cccs2)C3)c1,-10.65%
2,CCCn1ncc(-c2ccnc(NC3CCCc4ccccc43)n2)c1C (centres undefined),-7.325%
3,Cc1ccc(F)cc1S(=O)(=O)N1C[C@@H](C)[C@@](C)(O)C1,-12.21%
4,COc1cc(NCCNC(=O)c2cc[nH]c2C)cc(OC)c1,-11.29%
5,CNC(=O)C1CCN(C(=O)c2coc(COc3ccc(OC)cc3)n2)C1 (centres undefined),-10.95%
6,Cc1ccc(C(=O)Nc2cccc3c2C(=O)NC3)c(C)n1,-2.739%
7,CCC1=N[C@@]2(CC[C@@H]3CN(Cc4ccccc4C)C[C@@H]32)C(=O)N1C.O=C(O)C(F)(F)F,114.6%
8,CC(=O)N1CC[C@H](c2nc3cc(C)ccc3o2)C1,-3.722%
9,CNC(=O)c1ncn2c1CN(CCC(C)C)S(=O)(=O)c1ccccc1-2,5.918%
10,CNC(=O)C(C)(C)N1CCC[C@H]1C(=O)NC(C)(C)C,-3.15%
11,CCCNC(=O)CNC(=O)CC1CCCc2cc(OC)ccc21 (centres undefined),-20.04%
12,CNc1ncccc1CN1CCN(C(C)=O)CC(C(N)=O)C1 (centres undefined),106.9%
13,Clc1ccc(CN2CCC(C3CCN(Cc4cccnc4)CC3)C2)cc1 (centres undefined),-5.932%
14,CCc1c(C)sc2ncnc(N3CC[C@@H](N4CCC(O)CC4)[C@H](O)C3)c12,-2.578%
15,O=C(CC1CCN(c2ncnc3cccc(F)c23)CC1)N1CCCC1,7.525%
16,COc1ccccc1CN1C(=O)O[C@@H]2CN(C(C)C)C[C@@H]21,11.8%
17,Cn1cccc1-c1nnc(C2(c3ccc4c(c3)OCO4)CCOCC2)o1,-12.47%
18,Cc1cc(N(C)C)nc(C2COCCN2Cc2cscn2)n1 (centres undefined),100.1%
19,Cc1nc(COC[C@@]23CCC[C@@H]2CN(Cc2nccs2)C3)cs1.O=C(O)C(F)(F)F,8.352%
20,CN(c1cccnn1)[C@@H]1CC[C@@H]2CN(Cc3ccccc3C(=O)O)C[C@@H]21,106.4%
21,CN(CCCc1cnn(C)c1)c1nccc(-c2cc(C(=O)O)ccn2)n1,108.4%
22,CC1(C(=O)N2CCOCC2)CN(CC2CCOCC2)CCO1 (centres undefined),129.5%
23,CCn1nnc2c1C(COCCN(C)C)CN(S(=O)(=O)CC)C2.O=C(O)C(F)(F)F (centres undefined),-14.6%
24,CCOC(=O)CC(NC(=O)c1cn(Cc2ccccc2F)nn1)C(C)C (centres undefined),0.973%
25,Cc1cnc(C)c(N2CCCC(CO)(Cc3ccccc3C)C2)n1 (centres undefined),-4.771%
26,Cc1ccc(CN2CCC3(C2)C(=O)N(CC(C)C)c2ccccc23)s1 (centres undefined),8.577%

row,SMILES,Percent Effect
1,CCOc1ncccc1CNC(=O)N1CCCC1c1cccs1 (centres undefined),-31.15%
2,COCc1ccc(C(=O)N2CCCN(c3ccc(F)cc3)CC2)s1,-6.209%
3,Cn1ccnc1CN1CCCN(C(=O)c2ccc3[nH]nnc3c2)CC1,102.4%
4,CCC(C)c1csc(NC(=O)Cc2csc(-c3nnc[nH]3)n2)n1 (centres undefined),-13.2%
5,C[C@@H]1CN(c2nc(N)nc3c2CCC3)CC[C@@]1(O)C1CCC1,-3.571%
6,Cc1nc(CN2CCCC(C)(CO)C2)no1 (centres undefined),110.1%
7,COc1ccccc1C1CNCCN1C(C)=O (centres undefined),170.5%
8,Cc1noc(C)c1C(=O)N1CCCC(c2nccn2Cc2cscn2)C1 (centres undefined),-18.15%
9,Cc1noc(C2CCC3(CCN(C(=O)c4cnn(C)c4)CC3)O2)n1 (centres undefined),95.88%
10,Cc1cc(C)c(CNC(=O)N2CCCN(C(=O)C(C)C)CC2)c(C)c1,-1.6%
11,O=C(Nc1ccccc1OCCc1ccccn1)NC1CCOCC1,-2.172%
12,c1ccn2c(C3CCCN3Cc3nc(C4CC4)no3)nnc2c1 (centres undefined),89.02%
13,O=S1(=O)NC2(CCCN(Cc3ccc(F)cc3)C2)COc2ccccc21 (centres undefined),98.49%
14,Cc1cc(C2CCC2)nc(N2CC(n3cccn3)C2)n1,18.14%
15,CS(=O)(=O)NC[C@H]1OC[C@@H]2CCN(CCc3ccccc3)C[C@@H]21.O=C(O)C(F)(F)F,101.5%
16,Cc1cc(C)c(C#N)c(NCCn2cnnc2C(C)C)n1,112.6%
17,CN(C)CC(=O)N1CCC2(CC(=O)N(c3cccc(C#N)c3)C2)C1.O=C(O)C(F)(F)F (centres undefined),-15.58%
18,CC(C)(C)OC(=O)NC(C)(C)c1noc(CSc2nncs2)n1,7.03%
19,COC(=O)[C@H]1C[C@@H](O)CCN1S(=O)(=O)c1c(C)cc(OC)c(C)c1C,-13.15%
20,O=C(NCC(O)c1cccc(F)c1)C1CCN(C(=O)C2CCC2)CC1 (centres undefined),-0.7968%
21,Fc1ccc(CN2CCCn3cnc(COCC4CC4)c3C2)cc1.O=C(O)C(F)(F)F,3.17%
22,O=C(NC1CC1)[C@@H]1C[C@@H]2CCN(Cc3ccccc3)C[C@H]2O1.O=C(O)C(F)(F)F,-0.327%
23,Cc1c(Cl)cccc1NC(=O)c1nc[nH]n1,83.83%
24,COc1cccc2c1CCC2NC(=O)NCc1csc(N(C)C)n1 (centres undefined),7.815%
25,CCn1cnnc1C1CCN(C(=O)c2cccc3c2ccn3C)CC1,4.279%
26,CCS(=O)(=O)N(C)C(=O)c1cc(C)n(-c2cccc(OC)c2)c1C,-13.82%

row,SMILES,Percent Effect
1,Cc1cccnc1NCCNC(=O)C1CCN(Cc2ccco2)CC1,-35.11%
2,COC[C@H]1CC[C@H]2[C@H](CCN2C(=O)c2ccncc2F)O1,114.1%
3,NC(=O)C1CCCCN1C(=O)c1ccc(Br)s1 (centres undefined),11.69%
4,CCOCC(=O)N1CCC(c2nccn2C)CC1,-1.738%
5,CC(=O)NC(C)C1=CCCN(Cc2ccc(C(=O)O)cc2)C1 (centres undefined),-17.16%
6,CCN(CC)C(CNCc1ccc(O)cc1)c1ccco1 (centres undefined),0.1551%
7,O=C1CC2(CCCCN2C(=O)c2ccccc2)CN1CC1CC1 (centres undefined),79.38%
8,O=C(NCCn1cccn1)C1CCC(=O)N(CC2CCCCC2)C1 (centres undefined),7.611%
9,CCc1ncc2c(n1)CN(Cc1nc(-c3ccsc3)oc1C)CC2,1.537%
10,Cc1nc(-c2nnc(SCC(=O)O)n2C(C)c2ccccc2)co1 (centres undefined),-6.545%
11,COc1ccc(-n2c(SCC(=O)O)nnc2-c2cn[nH]c2)cc1,-10.86%
12,N#Cc1cc(F)c(NCCc2ccc(S(N)(=O)=O)cc2)c(F)c1,2.812%
13,CCSc1ncc(-c2cc(C3CCC3)nc(N)c2C#N)cn1,87.05%
14,Cc1nc(N(C)C)nc(NCCc2ccccn2)c1C,85.61%
15,COCC(=O)Nc1ccccc1Sc1c(C)n[nH]c1C,-1.881%
16,CCNC(=O)c1ccc(N2CCCC(c3nccn3C(C)C)C2)nc1 (centres undefined),-0.11%
17,CC(C)c1nnc(NC(=O)CCc2cc(F)ccc2F)[nH]1,-72.05%
18,O=C(Cc1cnn(-c2ccccc2)n1)NC(C1CC1)C1CC1,-0.6445%
19,CN(C)C(=O)N1CC2(CCN(CC3CC3)CC2)c2cc(F)ccc21.O=C(O)C(F)(F)F,-28.12%
20,O=C(NCC1CC1)C1CN(C(=O)c2cnccn2)CC12CCOCC2 (centres undefined),-1.801%
21,CN(C)S(=O)(=O)N1CCCC1CC(=O)c1cccs1 (centres undefined),-13.45%
22,Cc1cc(C2CCCN(C(=O)COc3cccc(F)c3)C2)n[nH]1 (centres undefined),-5.532%
23,CC(C)c1nc2c(n1C)CCN(Cc1nc(-c3cccs3)no1)C2,-3.537%
24,CN(Cc1ccc(-n2cccn2)cc1)Cc1cnc(N(C)C)nc1,-6.821%
25,CNS(=O)(=O)c1ccc(CNC(=O)NCC2CCCO2)cc1 (centres undefined),-4.659%
26,CCC(CC)c1cc(C(=O)N2CCN(CC(N)=O)CC2)on1,14.59%

row,SMILES,Percent Effect
1,CC(NC(=O)c1cc(-c2cccc(Cl)c2)no1)C(=O)N(C)C (centres undefined),-38.11%
2,Cc1ncc(CN(C)C(=O)Nc2cccc(N3CCOC3=O)c2)s1,-2.518%
3,Cc1cc(CN2CCCC(Cn3cncn3)C2)on1 (centres undefined),123.2%
4,Cc1cc(CNC(=O)[C@H]2CCCCN2C(=O)OC(C)(C)C)on1,-34.39%
5,Cc1nc(C2CCCN2C(=O)CCn2cncn2)no1 (centres undefined),102.5%
6,COc1cccc(CN(C(=O)NC2CC2)C2CCC(O)CC2)c1 (centres undefined),4.411%
7,Cn1cc(CCNCC2CNc3ccnn3C2)cn1 (centres undefined),-8.259%
8,O=C(NC1CC2(CCN(CCO)CC2)c2ccccc21)c1ccno1.O=C(O)C(F)(F)F (centres undefined),-3.484%
9,Cc1cnn(CC2CCCN2Cc2nnc(C3CC3)n2C)c1 (centres undefined),103.3%
10,Cc1c[nH]c(CN2CCCCC2CCN(C)C)c(C)c1=O (centres undefined),-7.535%
11,CC1CCN(c2cc(CCC3CCCN3)ncn2)CC1.Cl (centres undefined),81.62%
12,NC(=O)NC(=O)CCn1ccc(-c2ccsc2)n1,-12.21%
13,Cc1nn2cccnc2c1C(=O)NCc1ccccc1OCC1CC1,6.014%
14,O=C(NCC1CC1)C12CC(CN1Cc1nccs1)C2,-8.528%
15,CN1CCN(C(=O)[C@@H]2CCO[C@@H]3CCN(c4ncccn4)C[C@@H]32)CC1,-8.422%
16,CN(C)C(C(=O)N1CC(c2ccccn2)C1)c1ccc2c(c1)OCO2 (centres undefined),-10.36%
17,CCN1C[C@H]2CCN(C(=O)Cc3cccc(OC)c3)CC[C@H]2S1(=O)=O,109.3%
18,COCCCOc1ccc(C(=O)N(Cc2cnn(C)c2)C(C)C)cn1,5.983%
19,CC(=O)N1CCC(Cc2nccnc2-c2c(C)n[nH]c2C)C1 (centres undefined),110.3%
20,Cc1cn[nH]c1C1COCCN1C(=O)c1cc(F)ccc1F (centres undefined),95.39%
21,CN(C)C(C(=O)N1CCN(CCn2cccc2)CC1)c1cccc(F)c1 (centres undefined),-3.926%
22,CC(=O)NC[C@]1(O)CCN(C(=O)c2ccc(F)c(Cl)c2)C[C@H]1O,117.5%
23,O=C(O)C(F)(F)F.O=S(=O)(c1ccccc1)N1CCC2(CCCN2Cc2cccc(Cl)c2)C1 (centres undefined),-34.27%
24,O=C(c1ccc(Cl)cc1)N1CCC2(C1)C(=O)Nc1ccccc12 (centres undefined),123%
25,Cc1cc(N2CCCC(O)(CN(C)C)CC2)nc(-c2ccccc2)n1 (centres undefined),2.269%
26,Fc1cnc(N2CCc3nnc(COc4ccccn4)n3CC2)nc1.O=C(O)C(F)(F)F,2.887%
